Each structure is given as a SMILES string. Active and inactive are the calls of the source. No rule for the calls is given here.
Potency is read from the fitted curve at half-maximal effect.

This test has as its system HIV-1 nucleocapsid protein NCp7 (binding to TG oligonucleotide). Description: HIV Nucleocapsid (AID 346).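 Also: potency is for inhibitors that block NC binding and lower polarization.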 The note with it: HIV-1 NC / fluorescein-TGTGTGTG probe, fluorescence polarization. The gist of the method:
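Inhibition of nucleocapsid binding to single-stranded 5'-TGTGTGTG probe (10 nM) was measured by fluorescence polarization after 1 hr at room temperature with 100 nM protein under high-salt, zinc-containing, reducing conditions.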
For the compound `CCNc1ncc2ncc(=O)n(Cc3cccc(OC)c3)c2n1`, the Potency is > 20 µM (inactive). Consider `CN(Cc1ccco1)c1ncnc2ccc(-c3ccoc3)cc12`, for which the Potency was > 20 µM (inactive). On to `COCCn1c(=O)c(-c2cc(F)cc(F)c2)nc2cnc(OC)nc21`, for which the Potency is > 20 µM (inactive). The same measure for `O=S(=O)(c1ccccc1)N1CCC2(CCCN(Cc3nccs3)C2)CC1`: > 20 µM (inactive); for `COCC(=O)N1CCC[C@@]2(CCN(C(=O)Nc3cccc(C#N)c3)C2)C1`: > 20 µM (inactive); for `COc1ccc(-c2nc3cncnc3n(-c3ccccc3)c2=O)cc1`: > 20 µM (inactive). On to `O=S(=O)(c1ccccc1)N1CCC[C@@]2(CCN(C(c3ccccc3)c3ccccc3)C2)C1`, for which the Potency was > 20 µM (inactive). `CN(Cc1ccco1)c1nc(-c2cccnc2)nc2ccccc12`: the Potency was > 20 µM (inactive). `O=c1c(-c2ccc(Cl)cc2)nc2cnc(N3CCOCC3)nc2n1C[C@H]1CCCO1`: the Potency was > 20 µM (inactive). The same measure for `COc1cccc(Cn2c(=O)c(C)nc3cnc(Nc4cccc(OC)c4)nc32)c1`: > 20 µM (inactive); for `CN1CCN(c2ccnc(-c3ccc(N(C)C)cc3)n2)CC1`: > 20 µM (inactive); for `COc1ccccc1CN1CCC2(CC1)CCN(C(=O)c1cccn1C)CC2`: > 20 µM (inactive). In the case of `COC(=O)N1CCC2(CC1)CCN(c1ccncc1)CC2`, the Potency is > 20 µM (inactive). As for `COc1cccc(Cn2c(=O)cnc3cnc(Oc4ccccc4)nc32)c1`, the Potency was > 4 µM (inactive). For `c1cncc(-c2cc(NCc3cccs3)ncn2)c1`, the Potency was > 20 µM (inactive). For `c1cncc(-c2nc(N3CCNCC3)c3ccccc3n2)c1`, the Potency was > 20 µM (inactive).

Turning to `O=c1cnc2cnc(Oc3ccccc3)nc2n1Cc1cccs1`, the Potency was > 20 µM (inactive). On to `CN1CC[C@@]2(CCCN(C(=O)c3cccc(F)c3)C2)C1`, for which the Potency is > 20 µM (inactive). For `COCC(=O)N1CCC2(CCCN(c3ccc(-c4ccccc4)cc3)C2)CC1`, the Potency was > 20 µM (inactive). As to `COc1ncc2nc(-c3cc(F)cc(F)c3)c(=O)n(-c3ccccc3)c2n1`, the Potency was > 20 µM (inactive). The same measure for `O=c1cnc2cnc(Nc3ccccc3)nc2n1CCc1ccccc1`: > 20 µM (inactive). In the case of `COCCn1c(=O)c(-c2cccc(C#N)c2)nc2cnc(N3CCNCC3)nc21`, the Potency was > 20 µM (inactive).

As to `CS(=O)(=O)Nc1cccc(-c2nc(Nc3ccncc3)c3ccccc3n2)c1`, the Potency is > 20 µM (inactive). Consider `COC(=O)N1CCC2(CCCN(Cc3ccc(C#N)cc3)C2)CC1`, for which the Potency is > 20 µM (inactive). The same measure for `Cc1cccc(CNc2ncnc3ccc(-c4cccnc4)cc23)c1`: > 20 µM (inactive). The same measure for `COc1cccc(-c2cncnc2Nc2ccc(F)cc2)c1`: > 20 µM (inactive); for `Cc1cnc(CNc2nc(-c3ccccc3C)nc3ccccc23)cn1`: > 20 µM (inactive); for `CNc1ncnc2ccc(-c3cccc(NS(C)(=O)=O)c3)cc12`: > 20 µM (inactive). As to `Cc1cnc(CNc2nc(-c3ccc(C(=O)N(C)C)cc3)nc3ccccc23)cn1`, the Potency was > 20 µM (inactive). `Cn1c(=O)c(-c2cc(F)cc(F)c2)nc2cnc(Oc3cccc(Cl)c3)nc21`: the Potency is > 20 µM (inactive). As for `COc1ccc2[nH]cc(CCNc3nc(-c4ccoc4)nc4ccccc34)c2c1`, the Potency is > 20 µM (inactive). Consider `O=C(c1cc(C(F)(F)F)cc(C(F)(F)F)c1)N1CCC2(CC1)CCN(c1ncccn1)CC2`, for which the Potency was > 20 µM (inactive).

Take `COc1ccc2[nH]cc(CCNc3ncnc4ccc(-c5ccccc5C#N)cc34)c2c1`: the Potency was > 20 µM (inactive). With `COc1ccc(C(=O)N2CCC[C@@]3(CCN(c4ncccn4)C3)C2)cc1`, the Potency is > 20 µM (inactive). With `CS(=O)(=O)N1CCC2(CC1)CN(C(c1ccccc1)c1ccccc1)C2`, the Potency was > 20 µM (inactive).

For the compound `CC(C)NC(=O)N1CC[C@@]2(CCCN(S(C)(=O)=O)C2)C1`, the Potency is > 20 µM (inactive). Regarding `CS(=O)(=O)Nc1cccc(-c2cncnc2Nc2ccc(F)cc2)c1`, the Potency was > 20 µM (inactive).

For `N#CCCn1c(=O)c(CCc2ccccc2)nc2cnc(Oc3cccc(Cl)c3)nc21`, the Potency is > 20 µM (inactive). With `Cc1nc2cnc(Nc3ccccc3)nc2n(C)c1=O`, the Potency is > 4 µM (inactive). The figure for `COc1ncc2nc(-c3ccccc3)c(=O)n(CCc3ccccc3)c2n1` is > 20 µM (inactive).

The values are drawn from PubChem BioAssay (NCATS).
